# Source: PubChem (National Center for Advancing Translational Sciences (NCATS))
# Shown are actives, neighbours in structure and some others; about 3.9% of the full set was active somewhere.
# HepG2 tox = HepG2 cytotoxicity, counter-screen for TGF-b inhibitors; Potency, µM (top dose mostly 46.1 µM), without a hit: at the top dose activity change, negative = cytotoxicity, most hits filed as cytotoxic; AID 588856; 0.76% of 410,000 active; HepG2 CAGA-GFP viability, ATP luminescence, 18 h
#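 CellTiter-Glo luminescence gave cytotoxicity after 18 hours at 37 degrees C. The cells were HepG2 CAGA-GFP in 1% FBS DMEM, stimulated with 500 pg/mL TGF-beta after compound addition. %Activity was normalised to no-cell wells (complete cell-killing) and DMSO (no toxicity), and curves were fitted and classified.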
# S2 tox = reduces viability in counter-screen for ATXN expression inhibitors. S2 cells (HEK-293 line with an ATXN2-luciferase reporter) viability, CellTiter-Fluor protease fluorescence, 24 h. Potency, µM (doses to about 56.7 µM), usual class: cytotoxic. 0.49% of 400,000 active. AID 651635; also: nearly all actives have a fitted effect of over 40% in size
# TGFb inhibitor = TGF-b pathway inhibition; HepG2 CAGA-GFP TGF-b/SMAD3 reporter, GFP fluorescence, 18 h; TGF-beta stimulated, 500 pg/mL final; Potency, µM (top dose mostly 46.1 µM), without a hit: at the top dose activity, negative = inhibition, most hits filed as inhibitors; 1.2% of 410,000 active; also: % is scaled to controls: 0 for no effect and ±100 for the full control effect; nearly all actives have a fitted effect of over 65% in size
#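 Read-out: total well GFP (ex488/em500-530) summed from mean per-cell fluorescence. Cells: HEPG2 CAGA-GFP, 1% FBS DMEM, 18 h at 37 degrees C with 500 pg/mL final TGF-beta. Unstimulated wells served as the full-inhibition control; stimulated DMSO wells = 0%.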
# HT1080NT lethal = kills 2HG-producing HT-1080-NT fibrosarcoma cells | HT-1080-NT fibrosarcoma viability, CellTiter-Glo ATP luminescence, 48 h | Potency, µM (top dose mostly 46.1 µM), for the others: at the top dose activity, negative = less viability, hits mostly cytotoxic | 1.6% of 360,000 active | AID 686970;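 also: NT is the 2HG producing partner of a matched IDH1 knockdown line; 0% = DMSO-treated cells and -100% = media-only wells without cells; nearly all actives have a fitted effect of over 55% in size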
#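 Viability by CellTiter-Glo luminescence after 48 h compound exposure at 37C of HT-1080-NT cells (750/well, RPMI, 5% FBS). % activity scaled between DMSO wells and medium-only wells, then curve-fitted and categorized by curve class.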
# ATXN2 expr inh = inhibitors of ATXN2 expression | HEK-293 ATXN2-luciferase reporter, luminescence, 24 h | 0.72% of 360,000 active | Potency, µM (doses to about 57 µM), for inactives: at the highest dose activity change, negative = inhibition, actives largely listed as inhibitors | AID 1745845; also: % is scaled to controls: 0 for no effect and ±100 for the full control effect; nearly all actives have a fitted effect of over 55% in size
#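 qHTS (up to 57 uM final) was run with 24 h compound exposure of reporter cells at 37 °C. Each well was multiplexed: SteadyGlo luminescence measured ATXN2-luciferase expression after a fluorogenic Gly-Phe-AFC viability readout (25 uM final).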
# HT1080 IDH1KD tx = HT-1080 IDH1 knockdown cell toxicity (counter line). 2% of 360,000 active. HT-1080 IDH1 knockdown viability, ATP luminescence, 48 h. Potency, µM (top dose mostly 46.1 µM), for the others: top-dose activity, negative = toxicity, hits mostly cytotoxic;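 also: 0% = DMSO wells and -100% = cell-free medium wells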
#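 Cytotoxicity counter-line: IDH1KD HT-1080, 48 h, CellTiter-Glo. Curves classed by r2, magnitude and activity.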
# * = called active by the depositor; i = inactive; ? = inconclusive; . = not tested or not shown; ! = not active in a repeat; [ ] = dose if it differs, or a comment. Calls follow the shape of the dose curve; as a rule, active = well fitted curve in the direction sought with a large enough effect; inconclusive = small, poorly fitted or top-dose-only effect, or another doubt; inactive = no such curve, though single readings can be large; an effect the other way counts as inactive or inconclusive. Potency is read from the fitted curve at half-maximal effect.
SMILES,HepG2 tox,S2 tox,TGFb inhibitor,HT1080NT lethal,ATXN2 expr inh,HT1080 IDH1KD tx
Cc1ccc2c(c1)C=CC(C#N)N2C(=O)c1ccccc1 (configuration not stated),-18%,i,-20%,1.6µM*,-36%[11.3 µM],1.5µM*
COC(=O)c1c[nH]c2c1-c1cc(C(=O)OCc3ccccc3)n(S(=O)(=O)c3ccc(C)cc3)c1C(=O)C2=O,0.56µM*,?,0.45µM*,?,?,21µM*
COc1ccc2c(CNC3CCCCCC3)c(C(=O)O)n(Cc3ccc(C)cc3)c2c1,-17%,?,?,.,-28%,.
c1ccc(-c2noc(-c3ccc4c(c3)OCO4)n2)nc1,1.6µM*,i,-10%,1.8µM*,?,2.5µM*
CSCCC(NC(=O)C1CCCCC1)C(=O)Nc1ccc(F)c(Cl)c1 (configuration not stated),-15%,i,?,.,6%,.
O=C(Nc1c(C(=O)N2CCN(c3ccccc3)CC2)oc2ccccc12)c1ccc(Br)o1,1%,.,-26%,.,.,.
Oc1ccc(/C=N/Nc2ccnc3cc(Cl)ccc23)c(O)c1,5%,?,-11%,0%,.,-9%
CCOC(=O)Cn1nc(Cc2ccccc2)c2ccccc2c1=O,-2%,i,0%,-5%,-1%,-3%
O=C(O)c1cc(N(Cc2ccccc2O)Cc2ccccc2O)ccc1O,-11%,.,-28%,.,.,.
COc1cc(CC(=O)N2CCc3ccccc32)cc(OC)c1OC,-18%,i,?,-3%,32%,-14%
CCOc1cc(CN2CCC(CO)(Cc3cccc(C(F)(F)F)c3)CC2)ccc1OC,-85%,?,?,21µM*,-17%[2.22 µM],21µM*
CC(Oc1ccc(Cl)cc1Cl)c1nc(-c2ccc(NC(=O)c3cccnc3)cc2)no1 (configuration not stated),-55%,i,?,?,-20%,7.3µM*
Cc1c(C(=O)Nc2ccc(F)cc2F)oc2c1-c1nn(Cc3c(F)cccc3Cl)cc1CC2,-3%,.,-1%,.,.,.
Cc1ccc(S(=O)(=O)Oc2ccccc2/C=C2\SC(=O)NC2=O)cc1,-10%,i,-23%,21µM*,-7%,-26%
COc1cccc2c1Oc1nc(-c3ccccc3)nc(SCC(=O)N3CCCCC3)c1C2,-7%,i,?,.,11%,.
COc1ccc(-c2[nH]ncc2N=Nc2ccccc2)cc1,-31%,?,?,16µM*,?,16µM*
O=C(Nc1ccc2oc(=O)ccc2c1)c1ccccc1[N+](=O)[O-],-7%,i,-4%,-1%,-14%,2%
COc1ccc(C(=O)NNC(=O)c2ccccn2)cc1,-44%,?,-1%,21µM*,.,18µM*
Cc1ccnc(N2C(=O)c3cccc4c([N+](=O)[O-])ccc(c34)C2=O)c1,-109%,.,?,5µM*,?,2.8µM*
O=S(=O)(N=C1C=CC(=NS(=O)(=O)c2ccccc2)c2ccccc21)c1ccccc1,-117%,i,?,-15%,.,?
Cc1ccc(OCC(=O)Nc2ccc3c(c2)nc(CCN2CCN(c4ccccn4)CC2)n3C)cc1,-12%,?,-3%,21µM*,.,21µM*
COc1ccc(-c2cc3nc(C)cc(N)n3n2)cc1,10µM*,?,7%,?,-28%,16µM*
O=C(CSc1nc2c(c(=O)[nH]1)CCC2)Nc1ccccc1F,2%,i,-4%,.,4%,.
CCN(CC)c1ccc(NC(=O)C(C)C)cc1,-24%,i,?,17%,7%,17%
O=C(CSc1nnc(Cn2nnc3ccccc32)o1)N(Cc1ccc(F)cc1)c1ccccc1,-22%,i,11µM*,0.28µM*,-32%,?
SMILES,HepG2 tox,S2 tox,TGFb inhibitor,HT1080NT lethal,ATXN2 expr inh,HT1080 IDH1KD tx
CCS(=O)(=O)Nc1cc(C(=O)N2CCC[C@H]2CO)c2c(c1)nc(-c1ccccc1)n2C,.,i,.,.,.,.
COc1ccc(Cl)cc1C(=O)CSc1nnnn1C1CCCC1,-20%,i,-23%,-21%,15%,-23%
O=C(Nc1ccc(N2CCN(C(=O)c3cccs3)CC2)cc1)c1ccccc1Cl,-7%,i,-23%,?,-29%,9.2µM*
CSC(=Nc1ccccc1)N=C(SCc1ccccc1)N(C)C,7.1µM*,9.5µM*,5.6µM*,21µM*,?,13µM*
Cc1cccc2sc(N(Cc3cccnc3)C(=O)CCc3ccccc3)nc12,-33%,.,11µM*,.,.,.
CCC1CN(CCNC(=O)c2cccnc2OC)Cc2cc(OC)ccc2O1 (configuration not stated),.,i,.,.,.,.
O=C(O)CCSc1ncnc2sc(-c3ccccc3)cc12,-16%,i,16%,28%,2µM*,-1%
O=S1(=O)C=C(Sc2nc3cc(Cl)ccc3o2)c2ccccc21,-11%,.,-31%,5.2µM*,?,5.2µM*
O=C(Nc1nnc(S(=O)(=O)N2CCc3ccccc32)s1)c1ccccc1,-39%,i,?,.,10%,.
Cc1cccc(C=Nc2ccccc2C(N)=O)c1,-16%,i,30%,10µM*,11%,7.1µM*
COc1cc(C(=O)NNC(=O)c2ccc3ccccc3n2)cc(OC)c1OC,-32%,i,-30%,?,?,?
